# Laboratory results: PubChem BioAssay (NCATS)
# Records with an inconclusive call do not appear. Values without a mark were called inactive. The call rests on the fitted dose curve; in most records, active means well fitted cell-killing curve with a large enough effect; inconclusive means small, poorly fitted or top-dose-only effect, or effect the other way; inactive means flat fitted curve, though single readings scatter.
# System: Tov-21-G
# Assay: Primary qHTS to identify gynecologic anti-cancer compounds using libraries of approved drugs and bioactive compounds (AID 1345084); further: nearly all actives have a fitted effect of over 55% in size
# Settings: Gynecologic cancer cell panel viability, ATPlite luminescence, 48 h; series mostly up to 57.5 µM; activity change, negative = cytotoxicity: at the top concentration
# How it was run: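 Cell viability after 48 h drug treatment, ATPlite luminescence readout; five doses.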
# On the % scale 0 is the no-effect control and ±100 the full control effect.
row,Structure (SMILES),"activity change, negative = cytotoxicity"
1,CC(=O)C12OC(C)(C)OC1CC1C3CCC4=CC(=O)C=CC4(C)C3(F)C(O)CC12C (configuration not stated),12.3%
2,COC(=O)C1=CO[C@@H](O[C@@H]2O[C@H](CO[C@@H]3O[C@H](COC(=O)/C=C/c4cc(OC)c(O)c(OC)c4)[C@@H](O)[C@H](O)[C@H]3O)[C@@H](O)[C@H](O)[C@H]2O)[C@@H]2C(CO)=CC[C@H]12,17.8% [at 25.3 µM]
3,CC1=C2C3OC(=O)C(C)C3(O)CCC2(C)CCC1O (configuration not stated),17.9%
4,COc1ccccc1Oc1ccc(N(Cc2cccnc2)S(=O)(=O)CC(F)(F)F)cc1,-12.1%
5,O=C(/C=C/c1ccc(O)cc1)N[C@@H](Cc1ccc(O)cc1)C(=O)O,-2.19% [at 38.5 µM]
6,CC1=C(C)C(=O)OC(C(C)C2CCC3C4C5OC5C5(O)CC(OC6OC(CO)C(OC7OC(C)C(O)C(O)C7O)C(O)C6O)CC(O)C5(C)C4CCC23C)C1 (configuration not stated),1.79% [at 25.3 µM]
7,C=C[C@H]1CN2CC[C@H]1C[C@@H]2C(O)c1ccnc2ccc(OC)cc12 (some centres not stated),-8.47% [at 38.5 µM]
8,C=C[C@H]1C(O[C@@H]2O[C@H](CO)[C@@H](O)[C@H](O)[C@H]2O)OC=C2C(=O)N3CCc4c([nH]c5ccccc45)C3CC21 (some centres not stated),0.0441% [at 25.3 µM]
9,O=C(O)/C=C/c1ccc(O)c(O[C@@H]2O[C@H](CO)[C@@H](O)[C@H](O)[C@H]2O)c1,3.26% [at 38.5 µM]
10,C=C(C(=O)O)C1CC(O)C2(C)CCCC(=C)C2C1 (configuration not stated),-13.1%
11,CC1CCC2(C(=O)O)CCC3(C)C(=CCC4C5(C)CCC(OC(=O)/C=C/c6ccccc6)C(C)(C)C5CCC43C)C2C1C (configuration not stated),0.504% [at 25.3 µM]
12,C=C[C@H]1[C@H](O[C@@H]2O[C@H](CO)[C@@H](O)[C@H](O)[C@H]2O)OC=C(C(=O)OC)[C@H]1CC(=O)O,10% [at 38.5 µM]
